Source: the supplement of paper PMC10338343
± gives the standard deviation. Over roughly 8,200 sequences, “pre-steady-state target cleavage rate” has its median near 0.024; the highest 2% begin near 1.3. The full list was thinned out, with the highest values kept by preference.

Tested on: MIWI (PIWIL1) piRISC loaded with L1MC piRNA (30 nt)
Test: pre-steady-state target cleavage rate (min^-1); MIWI and MILI are mouse PIWI proteins and EfPiwi is from a freshwater sponge; tags in brackets are library labels; higher = faster piRNA-guided slicing of the target
Conditions: guide: L1MC piRNA 5'p-UAACUAAAUACUAUGCAAGCUGUAGGUCCU
Experimental: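 Cleave-'n-Seq: a library of target RNAs (target site embedded in constant flanks, ACAGCATTCCGCGTTAGTGATATCCG... 5' flank; DNA-blocked outside the site) at 0.1 nM was incubated with 1 nM active mouse MILI or MIWI piRISC (synthetic 5'-monophosphorylated piRNA guide) with or without 500 nM mouse GTSF1 at 33 °C for 1 min to 16 h. Uncleaved targets were sequenced and normalised to non-target controls, and the pooled three trials were fitted to a burst-and-steady-state model to give the pre-steady-state cleavage rate (min^-1; k3 is constrained to at most 1e-4). Sequence is the target site only; target names encode pairing extent (gX:gY) and contiguous / 1-mismatch / 2-mismatch / bulge geometry. Fits with R² ≤ 0 are excluded.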

[1] = auxiliary factor: 500 nM mouse GTSF1
[2] = auxiliary factor: none (no GTSF1)

Row | Sequence | pre-steady-state target cleavage rate [1] | pre-steady-state target cleavage rate [2]
1 | UGGACCUACAGCUUGCGUAGUAUUUAGUUA | 1.79 ± 0.11 | 0.0538 ± 0.01
2 | UCCUGAUACAGCUUGCAUAGUAUUUAGUUA | 1.15 ± 0.046 | 0.0816 ± 0.017
3 | UCCAUCCUACAGCUUGCAUAGUAUUUAGUUA | 0.558 ± 0.029 | 0.0561 ± 0.0096
4 | AGGACCUUCAGCUUGGAUAGUAUUUAGUUA | 1.48 ± 0.052 | 0.0657 ± 0.012
5 | UCCUGGAAGUCCUUGCAUAGUAUUUAGUUA | 0.175 ± 0.02 | 0.0104 ± 0.0031
6 | AGGAUCCUACAGCUUGCAUAGUAUUUAGUUA | 1.4 ± 0.068 | 0.118 ± 0.023
7 | UCCUGGAACAGCUUGCAUAGUAUUUUAGUUA | 0.875 ± 0.046 | 0.0159 ± 0.003
8 | UGGACGAUCAGCUUGCAUAGUAUUUAGUUA | 1.47 ± 0.071 | 0.0852 ± 0.016
9 | UCCUGCUUCAGCUUGCAUAGUAAUUAGUUA | 0.823 ± 0.043 | 0.0173 ± 0.0042
10 | UCCUGCUACAGCUAGGAUAGUAUUUAGUUA | 1.15 ± 0.12 | 0.006 ± 0.0018
11 | UCCACCUACAGCUUGCAUAGUAUCUUAGUUA | 0.709 ± 0.057 | 0.0225 ± 0.005
12 | UCCUGGAUGUCGUUAGCAUAGUAUUUAGUUA | 0.0102 ± 0.0036 | –
13 | UGGACCUACAGCUUGCAUAGUAUAUUAGUUA | 1.33 ± 0.079 | 0.0409 ± 0.0089
14 | AGGACCUACACCUUGCAUAGUAUUUAGUAA | 0.838 ± 0.068 | 0.0538 ± 0.0089
15 | UCGACCUACAGCCUGCAUAGUAUUUAGUUA | 1.41 ± 0.038 | 0.0857 ± 0.015
16 | UCCUGGAUGUCGAACCAUUGUAUAUAGUUA | < 0.0001 | –
17 | UGCACCUACACCUUGCAUAGUAUUUAGUUA | 0.967 ± 0.059 | 0.0415 ± 0.0067

Row | Sequence | pre-steady-state target cleavage rate [1] | pre-steady-state target cleavage rate [2]
18 | UCCUGGAUGUCGAUGCAUAGUAUUUUGUUA | 0.00674 ± 0.0031 | –
19 | UGGACCUACACUUGCAUAGUAUUUAGUUA | 1.33 ± 0.082 | 0.045 ± 0.0091
20 | UCCUGGAUGAGAUUGCAUAGUAUUUAGUUA | 0.117 ± 0.011 | 0.00369 ± 0.0027
21 | UCCACCUACAGCUACGAUAGUAUUUAGUUA | 0.121 ± 0.016 | –
22 | AGCACCUACAGCUUGCUUAGUAUUUAGUUA | 0.978 ± 0.079 | 0.0389 ± 0.0089
23 | UCCUGGUACAGCUUGCCAUAGUAUUUAGUUA | 0.0951 ± 0.024 | –
24 | UCGACCUACAGCAAGCAUAGUAUUUAGUAA | 0.818 ± 0.066 | 0.00275 ± 0.0026
25 | UCCACCCACAGCUUGCAUAGUAUUUAGUUA | 0.787 ± 0.052 | 0.0508 ± 0.0088
26 | AGGACCUACAGCUUGCAUAGUAUAAAGAAA | 0.434 ± 0.077 | –
27 | UCCACCUACAGCUUGCAAAGUAUUUAGUUA | 0.937 ± 0.044 | 0.0318 ± 0.0069
28 | UCCUGCUAGAGCUUGCAUAGUAUUUACAAA | 0.186 ± 0.047 | –
29 | UCCUCCUACAGCUUGCAUUGUAUUUAGUUA | 0.952 ± 0.034 | 0.0245 ± 0.0055
30 | UCGACCUACAGCUUGCAAGUAUUUAGUUA | 0.427 ± 0.038 | 0.00682 ± 0.0023
31 | UGGACCUACAGCUUGCUAUAGUAUUUAGUUA | 0.0205 ± 0.0066 | –
32 | UGGACCUCACAGCUUGCAUAGUAUUUAGUUA | 1.46 ± 0.084 | 0.0711 ± 0.014
33 | UCCUGCAUCAGCUUGCAUAGUAUUUAGUUA | 1.2 ± 0.066 | 0.0666 ± 0.014
